From PubChem BioAssay
TRHR enhancer: qHTS for Small Molecule Agonists and Allosteric Enhancers of Human TRH Receptor: Primary Screen for Enhancers; TRHR cells, fluo-8 calcium fluorescence, EC20 TRH enhancement; enhancement, % at 2 µM; 0.66% of 360,000 active; AID 493056, 2011; in the data active = enhancement above about 30%; also: 0% is about no effect
Target sequence (P34981 whole entry, looked up): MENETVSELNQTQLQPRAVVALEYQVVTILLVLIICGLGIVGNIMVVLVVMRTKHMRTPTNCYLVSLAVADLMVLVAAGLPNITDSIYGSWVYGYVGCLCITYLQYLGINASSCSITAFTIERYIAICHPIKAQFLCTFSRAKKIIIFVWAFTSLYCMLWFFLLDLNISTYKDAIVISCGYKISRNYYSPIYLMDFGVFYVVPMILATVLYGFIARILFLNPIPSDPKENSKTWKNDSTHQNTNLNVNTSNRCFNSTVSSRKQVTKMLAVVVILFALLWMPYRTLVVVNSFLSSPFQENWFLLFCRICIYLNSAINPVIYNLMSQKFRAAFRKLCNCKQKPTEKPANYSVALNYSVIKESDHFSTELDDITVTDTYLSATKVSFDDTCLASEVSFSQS
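Enhancer read-out: after compound pinning and an initial kinetic agonist-mode read, an EC20 of TRH (10 nM final) was injected and fluo-8 calcium signal (Ex 480/Em 530) followed at 1 s/cycle for 100 cycles in TRHR-expressing cells.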
D1 antag: Antagonist of Human D 1 Dopamine Receptor: qHTS. 3.2% of 360,000 active. D(1A) dopamine receptor (Homo sapiens), P21728. HEK293 TREx D1 cells, calcium flux, dopamine EC80; active compounds read low. activity change, negative = inhibition, % at 10 µM; in the data active = activity change below about -30%; also: % is scaled to controls: 0 for no effect and ±100 for the full control effect
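Tetracycline-induced HEK293 T-REx cells with force-coupled D1 receptor were loaded with a no-wash calcium dye. Compound was added after a 10 s baseline and read kinetically for 180 s; EC80 dopamine was then added and calcium flux followed another 180 s.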
D1 potentiator: Potentiators of Human D1 Dopamine Receptor: qHTS | potentiation, % at 10 µM | AID 504651, 2011 | 0.036% of 360,000 active | HEK293 TREx D1 cells, calcium flux, dopamine EC20 potentiation; in the data active = potentiation above about 30%; also: 0% is about no effect
D1 agonist: Allosteric Agonists of the Human D1 Dopamine Receptor: qHTS; 1% of 360,000 active; D(1A) dopamine receptor (Homo sapiens), P21728; activation, % at 2 µM; HEK293 T-REx D1 cells, calcium flux, agonist mode; also: 0% is about no effect
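Inducible HEK293 T-REx D1 cells, force-coupled to calcium signalling, were plated at 4000 cells/well with tetracycline and held overnight at 30 C. After no-wash calcium dye loading, compound-evoked calcium rise over 180 s flagged agonists.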
TRHR agonist: qHTS for Small Molecule Agonists and Allosteric Enhancers of Human TRH Receptor: Primary Screen for Agonists. TRHR cells, calcium flux fluo-8, FDSS agonist mode. activation, % at 2 µM. 0.18% of 360,000 active; also: 0% is about no effect
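Steps: seed TRHR cells overnight; add fluo-8 no-wash Ca dye, RT 30 min–1.5 h; record 10 s baseline; pin-transfer compounds; monitor fluorescence 1 cycle/s for the agonist window. Calcium increases flag candidate agonists.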
An asterisk follows results filed as active; . = not tested or not shown. Sampled rows, rich in hits. Any-hit rate of the full collection: about 4.7%. Rule as the data show it, unless noted: active = activation above about 30%; inactive = the rest.

SMILES | TRHR enhancer | D1 antag | D1 potentiator | D1 agonist | TRHR agonist
COc1ccc(S(=O)(=O)NCCSCc2ccc(Cl)cc2)cc1NC(C)=O | 10 | -7 | 1 | 0 | 0
CCC1(c2ccccc2)NC(=O)N(CC(=O)Nc2cc(Cl)ccc2N2CCN(C)CC2)C1=O (centres undefined) | 7 | -38* | -14 | 8 | 1
O=C(Nc1ccc(Cl)cc1)Nc1cc([N+](=O)[O-])ccc1F | -9 | -37* | -4 | 12 | 2
CN(C)c1ccc(/C=N/N(CCO)C2=NS(=O)(=O)c3ccccc32)cc1 | 7 | 7 | 2 | 40* | 4
Cc1ccccc1C(=O)Nc1cccc(OCc2cc(=O)n3c4c(sc3n2)CCCC4)c1 | 32* | -15 | -2 | 3 | -1
COc1ccc(N(Cc2cccs2)C(=O)c2ccc(C(C)(C)C)cc2)cc1 | 0 | 2 | -1 | 14 | 2
Cc1ccc(C(=O)N2CCN(c3ccc(NC(=O)c4cccnc4)cc3)CC2)cc1 | 4 | -31* | -6 | -1 | 1
COCCNC(=O)CCCn1c(=O)[nH]c2ccsc2c1=O | -4 | 3 | 1 | -1 | 0
Cc1ccc(-c2nc(S(=O)(=O)c3ccc(C)cc3)c(SCC(=O)Nc3ccc(F)cc3)o2)cc1 | -1 | -61* | 0 | 3 | 1
O=C(Nc1ccc2c(c1)OCCO2)C1CCN(C(=O)c2ccc([N+](=O)[O-])cc2)CC1 | 0 | -31* | -8 | 3 | 0
CCN(CC)CCNC(=S)Nc1ccc2nc3n(c(=O)c2c1)CCCCC3 | 9 | -5 | -3 | 3 | 0
Cc1ccc(NC(=O)COc2ccc3oc4c(c3c2)CCCC4)c(C)c1 | 6 | 0 | -2 | 3 | 0
COc1ccc(NC(=S)NCc2cccnc2)cc1OC | 2 | 6 | -3 | 0 | 0
O=C1C(=O)c2c(C(=O)c3ccccc3)coc2-c2ccccc21 | 3 | -57* | -2 | 0 | 0
Cc1nn(C)c(C(=O)NNC(=O)Nc2cccc(C(F)(F)F)c2)c1Cl | -16 | -30* | -6 | 10 | 0
O=C(/C=C/Nc1ccc(F)cc1)c1ccc(Oc2ncccn2)cc1 | 4 | -41* | -9 | 2 | 0
N#Cc1c2ccc([N+](=O)[O-])cc2[n+]([O-])n1-c1ccccc1 | 0 | -61* | -6 | 7 | 0
COc1ccc(CNc2ccc3cc(S(=O)(=O)N4CCCCC4)ccc3n2)cc1 | 1 | -7 | -7 | 6 | 0
Cc1nc2ccc(S(=O)(=O)NC(C(=O)Nc3nc4ccc(Cl)cc4s3)C(C)C)cc2s1 (centres undefined) | 4 | -41* | . | 2 | 0
O=S(=O)(Nc1cccc2c1CCCC2)c1cccc(C(F)(F)F)c1 | -7 | -9 | 2 | 6 | -2
Cc1cc(C)c(OCC(=O)OC(C)C(=O)NCc2ccccc2)c(C)c1 (centres undefined) | -1 | -5 | -1 | -2 | -1
O=C(NCCc1c[nH]c2ccccc12)c1cncc(Br)c1 | 13 | -35* | -8 | 10 | 7
CCc1ccccc1NC(=S)N(Cc1cccc(C)c1)c1cccnc1 | -2 | 14 | 1 | 5 | 0
Cc1ccc(S(=O)(=O)CCC(=O)OCC(=O)c2ccc(C)c(C)c2)cc1 | 4 | -31* | -10 | 11 | 0
COc1ccc(N(CC(=O)NCCOc2ccccc2)S(=O)(=O)c2ccc(C)cc2)cc1 | -6 | 4 | -7 | 2 | 0
SMILES | TRHR enhancer | D1 antag | D1 potentiator | D1 agonist | TRHR agonist
Cc1csc(NC(=O)C2CCN(S(=O)(=O)c3ccccc3F)CC2)n1 | 8 | -38* | -11 | 24 | 0
Cc1ccc(/C=C/C(=O)Nc2cc(S(=O)(=O)N3CCOCC3)ccc2N2CCOCC2)cc1 | 1 | 5 | . | 8 | 0
COc1cc2c(cc1OC)CN(C(=S)Nc1ccc(Cl)cc1)CC2 | -4 | -35* | -6 | 7 | 0
Cc1ccc(-c2cn3cccnc3n2)cc1 | 7 | -11 | 0 | 0 | 0
Cc1ccc(C)c(N2CCN(C(=O)CCS(=O)(=O)c3ccc4c(c3)CC(=O)N4C)CC2)c1 | -5 | 8 | 3 | 5 | 0
COc1ccc(Cl)cc1NC(=O)Cn1ccn(-c2cc(C)cc(C)c2)c(=O)c1=O | -5 | 5 | -4 | 7 | 0
COc1ccc(N(CC(=O)NCc2ccccc2Cl)S(=O)(=O)c2c(C)nn(C)c2C)cc1 | 7 | -4 | 0 | -1 | 0
COc1ccc(CNC(=O)Cc2c(C)c3cc4c(C)coc4c(C)c3oc2=O)cc1OC | -2 | 0 | 1 | 0 | -1
Cc1n(C)c2cc(Cl)ccc2[n+]1Cc1ccccc1 | -2 | 16 | -2 | 8 | 0
COCCCNc1nc2c(S(=O)(=O)c3ccc(C)c(C)c3)nnn2c2ccc(Cl)cc12 | -14 | -66* | -7 | 2 | 0
Cc1ccc(C2NC(=O)c3ccccc3N2)s1 (centres undefined) | 35* | -10 | 6 | 0 | 1
O=C(CSc1ccc2nnc(-c3ccccn3)n2n1)Nc1ccccc1 | -4 | 2 | 3 | 5 | 0
CC(C(=O)Nc1cccnc1)c1ccc([N+](=O)[O-])cc1 (centres undefined) | 0 | 6 | 5 | 25 | 3
CCCC(=O)OC1CC(C)N(C(=O)c2ccccc2)c2ccc(C)cc21 (centres undefined) | -2 | -8 | -24 | 32* | 0
Cc1ccc(CNc2ccc(S(=O)(=O)N3CCOCC3)cc2[N+](=O)[O-])cc1 | -3 | -57* | 2 | 6 | 0
CCc1ccc(CNC(=O)c2cc3n(n2)CCCN(Cc2ccccc2)C3=O)cc1 | 2 | -47* | -3 | 66* | 0
CC(=O)N1CCN(C(=O)c2cc(C)nc3ccccc23)CC1 | -4 | 11 | 0 | 2 | 0
O=C1Nc2ccc(S(=O)(=O)NCCC3=CCCCC3)c3cccc1c23 | 4 | -37* | -9 | 17 | 0
O=C(NCCCN1CCN(c2ccccc2F)CC1)C1COc2ccccc2C1 (centres undefined) | -1 | -34* | -4 | 6 | 0
Cc1nn(C)c(C(=O)NNC(=S)NCc2ccccc2)c1Cl | 39* | -32* | -6 | 6 | 0
